According to PubChem BioAssay (NCATS):
Results filed as inconclusive are left out. Where a call stands in place of a potency, no number is given. Activity calls are given as the source filed them. The call rests on the fitted dose curve; in most records, active means well fitted inhibition curve with a large enough effect; inconclusive means small, poorly fitted or top-dose-only effect; inactive means flat fitted curve, though single readings scatter. Where a SMILES comes first, the peptide text is derived from it.

target: Calcium and integrin-binding protein 1 (Homo sapiens) (UniProt Q99828); test: Primary qHTS for Identification of Calcium Integrin Binding Protein 1 (CIB1) Competitor (AID 1508620); conditions: CIB1-GST / FITC-alphaIIb peptide fluorescence polarization; series mostly up to 57.7 µM;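 further: GST tagged CIB1 binding a fluorescein labelled alphaIIb integrin peptide tracer; top concentration of the series differs between compounds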
Sequence (Q99828 whole entry, looked up): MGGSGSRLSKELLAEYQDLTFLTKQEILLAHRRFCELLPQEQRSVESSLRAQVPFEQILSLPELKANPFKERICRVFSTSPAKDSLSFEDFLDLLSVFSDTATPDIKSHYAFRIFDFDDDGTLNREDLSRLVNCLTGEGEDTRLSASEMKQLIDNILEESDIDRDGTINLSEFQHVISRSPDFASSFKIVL
In short: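 Fluorescence polarization competition: GST-tagged CIB1 (1 uM final) preincubated with compound 15 min at room temperature, then FITC-labelled alphaIIb peptide (100 nM final) added. After 15 min at room temperature, polarization read at Ex 480/Em 540.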

SMILES	Potency
O=C1NC(=O)/C(=C/c2cccc(C(F)(F)F)c2)S1	inactive
C=C(C)C1CCC2(C(=O)OC3OC(COC4OC(CO)C(O)C(O)C4O)C(OC4OC(C)C(O)C(O)C4O)C(O)C3O)CCC3(C(=O)O)C(CCC4C5(C)CCC(=O)C(C)(C)C5CCC43C)C12 (configuration not stated)	inactive
CC(=O)O[C@H]1C[C@@H](O)C(C)(C)C2C[C@@H](OC(C)=O)[C@]3(C)C(CC[C@@]4(C)[C@H](c5ccoc5)OC(=O)[C@H]5O[C@]543)[C@]21C (some centres not stated)	inactive
COc1cc(O[C@@H]2O[C@H](CO[C@H]3OC[C@](O)(CO)[C@H]3O)[C@@H](O)[C@H](O)[C@H]2O)cc(OC)c1O	inactive
C=CC(C)(O)C1CC2C3(C)CCCC(C)(C)C3C(O)C(O)C2(C)O1 (configuration not stated)	inactive
CC1(C)C=Cc2c(ccc3c2[N+]([O-])=C2C3(O)CC34NC(=O)C5(CCCN5C3=O)CC4C2(C)C)O1 (configuration not stated)	inactive
O=C(O)C(Cc1ccccc1)NC(=O)C1CCCN1 (stereo not drawn) (H-Pro-Phe-OH; configuration not given here)	inactive
C=C1CC2C(C)(CCC(=O)O)C(C(C)(C)O)CCC2(C)C2(C(=O)OC)C(=O)C(C)(O)C(=O)C12C (configuration not stated)	inactive
COc1cc2c(cc1O)CC(O)(CO)C(CO)C2c1ccc(OC2OC(CO)C(O)C(O)C2O)c(OC)c1 (configuration not stated)	inactive

tested on: not listed separately; test: Primary qHTS for inhibitors of nuclear receptor binding SET domain protein 2 (NSD2) in an isogenic RCH-ACV NSD2 p.E1099K mutant (9B) (AID 1645876); conditions: RCH-ACV (leukaemia line) NSD2 E1099K (9B) viability, CellTiter-Glo, 72 h; series mostly up to 44.9 µM; further: nearly all actives have a fitted effect of over 70% in size

SMILES	Potency	activity change, negative = viability loss	outcome
CC1CC(=O)C2=C(O1)OC1(C)CCC3C(C)(C)C4OC4C(=O)C3(C)C1C2 (configuration not stated)	inactive	–	–
CC(C)C(NC(=O)c1ccc(O)cc1)C(=O)N1CCCC1C(=O)Nc1c(O)cccc1C(=O)O (configuration not stated)	inactive	–	–
NC1(c2ccc(NC(=O)c3ccnc(-c4cc(C(=O)O)ccn4)c3)cc2)CC1	inactive	–	–
CC(=O)NC(Cc1ccccc1)C(=O)NC(C(=O)O)C(C)C (stereo not drawn) (Ac-Phe-Val-OH; configuration not given here)	inactive	–	–
C=CC(C)(O)CC/C=C(\C)C(=O)O[C@@H]1[C@@H](O)[C@H](OC(C)(C=C)CC/C=C(\C)C(=O)O)O[C@H](CO)[C@H]1OC(=O)/C(C)=C/CCC(C)(O)C=C (some centres not stated)	inactive	–	–
CC1(C)C=Cc2c(ccc3c2N=C2C(C)(C)[C@@H]4C[C@]56CCCN5C(=O)[C@@]4(C[C@]23O)NC6=O)O1	inactive	–	–
CC(C)C1(O)NC(=O)C(CC2(O)c3ccccc3N3C(=O)C(C)(C)NC32)n2c1nc1ccccc1c2=O (configuration not stated)	inactive	–	–
C=C[C@@](C)(CCC=C(C)C)O[C@@H]1O[C@H](CO[C@@H]2OC[C@H](O)[C@H](O)[C@H]2O)[C@@H](O)[C@H](O)[C@H]1O	inactive	–	–
COC(=O)CCC1(C)C(C(C)(C)O)C(O)CC2(C)Oc3c(C)c4c(c(OC)c3CC21)C(=O)OC4 (configuration not stated)	inactive	–	–
CC(C)(O)c1ccc2c(c1)C(=O)C[C@H]1[C@](C)(C(=O)O)CCC[C@]21C	inactive	–	–
O=C(O)Cc1cn([C@@H]2O[C@H](CO)[C@@H](O)[C@H](O)[C@H]2O[C@@H]2O[C@H](CO)[C@@H](O)[C@H](O)[C@H]2O)c2ccccc12	inactive	–	–
COC(=O)C1=CO[C@@H](O[C@@H]2O[C@H](CO)[C@@H](O)[C@H](O)[C@H]2O)/C(=C\CO)[C@@H]1CC(=O)OCCc1ccc(O)cc1	inactive	–	–
CC1=CC(=O)CC(C)(C)C1CCC(C)O[C@@H]1O[C@H](CO)[C@@H](O)[C@H](O)[C@H]1O (some centres not stated)	inactive	–	–
C=CCC1=C[C@]2(OC)[C@H](C)[C@@H](c3ccc(OC)c(OC)c3)O[C@]2(OC)CC1=O	inactive	–	–
Cn1nccc1-c1ccccc1Oc1ccc(S(=O)(=O)Nc2nccs2)cc1C#N	inactive	–	–
C[C@@H]1CC[C@]2(C(=O)O[C@@H]3O[C@H](CO[C@@H]4O[C@H](CO)[C@@H](O)[C@H](O)[C@H]4O)[C@@H](O)[C@H](O)[C@H]3O)CC[C@]3(C)C(=CCC4[C@@]5(C)CC[C@H](O)[C@](C)(C(=O)O)C5CC[C@]43C)[C@@H]2[C@]1(C)O (some centres not stated)	–	-2.63% [at 9.23 µM] (inactive)	–
CC(C)(OC1OC(CO)C(O)C(O)C1O)C1CCC(O)(CO)C2CC(=O)C(C)(O)C2C1 (configuration not stated)	inactive	–	–
C=C1CC[C@H]2[C@@](C)(CCC(O)[C@@]2(C)CO)[C@@H]1/C=C/C(=C\C(=O)O)C(=O)O (some centres not stated)	inactive	–	–
CC1CCC2C(C)(C)C(O)C(O)CC2(C)C12Cc1c(O)cc(CO)c(C=O)c1O2 (configuration not stated)	inactive	–	–

SMILES	Potency	activity change, negative = viability loss	outcome
CC1CCC2(NC1)OC1C(O)C3C4CCC5CC(O[C@@H]6O[C@H](CO)[C@@H](O)[C@H](O)[C@H]6O[C@@H]6O[C@@H](C)[C@H](O)[C@@H](O)[C@H]6O)CCC5(C)C4CCC3(C)C1C2C (some centres not stated)	inactive	–	–
C[C@]12CC[C@@H]3c4ccc(O)cc4CC[C@H]3[C@@H]1C[C@@H](O[C@@H]1O[C@H](C(=O)O)[C@@H](O)[C@H](O)[C@H]1O)[C@@H]2O	inactive	–	–
COC(=O)C(Cc1ccccc1)NC(=O)c1ccccc1 (configuration not stated)	inactive	–	–
OC[C@H]1O[C@@H](OC[C@H]2O[C@@H](OCc3ccccc3)[C@H](O)[C@@H](O)[C@@H]2O)[C@H](O)[C@@H](O)[C@@H]1O	inactive	–	–
O=C(O[C@H]1[C@H](Oc2ccc(O)cc2CO)O[C@H](CO)[C@@H](O)[C@@H]1O)c1ccccc1	inactive	–	–
CC(=O)c1[nH]cc(CCC(=O)O)c1CC(=O)O	inactive	–	–
C=CC(C)(O)CC/C=C(\C)C(=O)O[C@@H]1[C@@H](O)[C@H](OC(C)(C=C)CC/C=C(\C)C(=O)O[C@@H]2O[C@H](CO)[C@@H](O)[C@H](O)[C@H]2O)O[C@H](CO)[C@H]1OC(=O)/C(C)=C/CCC(C)(O)C=C (some centres not stated)	–	-6.17% [at 9.23 µM] (inactive)	–
C/C(=C\CCC(C)C1CC(O)C2(C)C3CCC4C(C)(C)C(OC5OCC(O)C(O)C5O)CCC45CC35CC(O)C12C)C(=O)O (configuration not stated)	inactive	–	–
Cc1sc(C)c(C(=O)NC2(c3ccc(C(=O)O)cc3)CC2)c1Cc1ccc(C(F)(F)F)cc1	inactive	–	–
CC[C@H]1OC(=O)[C@H](C)C(=O)[C@H](C)[C@@H](OC2O[C@H](C)C[C@H](N(C)C)[C@H]2O)[C@@H](C)C[C@@H](C)C(=O)/C=C/[C@]1(C)O (some centres not stated)	inactive	–	–
O=C1NC(=O)/C(=C/c2cccc(C(F)(F)F)c2)S1	inactive	–	–
C=C(C)C1CCC2(C(=O)OC3OC(COC4OC(CO)C(O)C(O)C4O)C(OC4OC(C)C(O)C(O)C4O)C(O)C3O)CCC3(C(=O)O)C(CCC4C5(C)CCC(=O)C(C)(C)C5CCC43C)C12 (configuration not stated)	–	–	inactive [at 9.23 µM]
CC(=O)O[C@H]1C[C@@H](O)C(C)(C)C2C[C@@H](OC(C)=O)[C@]3(C)C(CC[C@@]4(C)[C@H](c5ccoc5)OC(=O)[C@H]5O[C@]543)[C@]21C (some centres not stated)	inactive	–	–
COc1cc(O[C@@H]2O[C@H](CO[C@H]3OC[C@](O)(CO)[C@H]3O)[C@@H](O)[C@H](O)[C@H]2O)cc(OC)c1O	inactive	–	–
C=CC(C)(O)C1CC2C3(C)CCCC(C)(C)C3C(O)C(O)C2(C)O1 (configuration not stated)	inactive	–	–
CC1(C)C=Cc2c(ccc3c2[N+]([O-])=C2C3(O)CC34NC(=O)C5(CCCN5C3=O)CC4C2(C)C)O1 (configuration not stated)	inactive	–	–
O=C(O)C(Cc1ccccc1)NC(=O)C1CCCN1 (stereo not drawn) (H-Pro-Phe-OH; configuration not given here)	inactive	–	–
C=C1CC2C(C)(CCC(=O)O)C(C(C)(C)O)CCC2(C)C2(C(=O)OC)C(=O)C(C)(O)C(=O)C12C (configuration not stated)	inactive	–	–
COc1cc2c(cc1O)CC(O)(CO)C(CO)C2c1ccc(OC2OC(CO)C(O)C(O)C2O)c(OC)c1 (configuration not stated)	inactive	–	–
